Pf apPOL inh = Pf-apPOL DNA polymerase inhibition | Recombinant Pf-apPOL, molecular beacon fluorescence, 1.5 h | 210,000 tested, 0.25% active | inhibition, % at 10 µM
mHTT-CaM PPI inh = disrupts binding of mutant huntingtin to calmodulin; 190,000 tested, 3.6% active; inhibition, % at 15 µM; AlphaScreen His-mHTT/GST-CaM binding, luminescence; AID 1671202
Large screens that a line does not name were inactive. Rows were chosen to be rich in hits. Some 3.6% of all compounds tested hit in one or more screens of this group. Cut-off read from the data, not from the text of the source: active = inhibition above about 50%; inactive = the rest.

COc1ccc(-n2c(SCc3ccccc3)nc3ccccc3c2=O)cc1	none
CN(Cc1ccccc1)S(=O)(=O)c1ccc2[nH]c3c(c2c1)CCCC3	mHTT-CaM PPI inh 71
COc1cc(/C=C/[N+](=O)[O-])cc(Cl)c1OCc1cccc(C(=O)O)c1	mHTT-CaM PPI inh 57
O=C(C1CCCC1)N1CCCCC1c1nncn1CC1CC1 (stereo unspecified)	none
O=C(c1ccc(Cl)c(Cl)c1)N1CCC(=O)N([C@H](COCc2ccccc2)Cc2ccccc2)CC1	mHTT-CaM PPI inh 100
O=C(CN1CCC(c2nnc(-c3ccco3)s2)CC1)c1ccc(Cl)cc1	mHTT-CaM PPI inh 71.5
COc1ccccc1-n1nnc(C(=O)NCc2ccccc2)c1N	none
CC(C)c1nnc(NC(=O)c2ccc(Cl)cc2)s1	none
CNc1ncnc2c1C(c1ccc([N+](=O)[O-])cc1)c1c(NC)ncnc1O2	mHTT-CaM PPI inh 52.0
Clc1ccc(SCc2cccc(CSc3ccc(Cl)c(Cl)c3)n2)cc1Cl	none (no result: mHTT-CaM PPI inh)
CSc1nnc2c(n1)OC(c1cc3c(cc1Cl)OCO3)N(C(C)=O)c1ccccc1-2 (stereo unspecified)	mHTT-CaM PPI inh 78.0
c1coc(-c2nccs2)c1	none (no result: mHTT-CaM PPI inh)
Cc1ccccc1-n1c(O)c(C2=c3cc(Br)ccc3=NC2=O)sc1=O	mHTT-CaM PPI inh 63
COc1ccc(NC(=O)C2=C(C)NC(=O)NC2c2cccs2)c(OC)c1 (stereo unspecified)	none
CCNC(=O)C1CCN(c2nc3ccc(-c4ccc(OC)cc4)nc3s2)CC1	mHTT-CaM PPI inh 62
COc1cccc(NCc2ccc([N+](=O)[O-])s2)c1	none
Cc1ccc(C)c(C(Nc2ccccn2)c2ccc3cccnc3c2O)c1 (stereo unspecified)	mHTT-CaM PPI inh 97
COc1ccc(NC(=O)C2CC2)c2ncccc12	none
CCSc1nnc(-c2nn(C)c3c2CN(C(=O)c2ccc(F)cc2)CC3)n1C	none
O=[N+]([O-])c1cccc(CNc2ccc3c(c2)CCC3)c1	mHTT-CaM PPI inh 89
COc1cc(NC(=O)c2ccc(-c3cccc(Cl)c3)o2)ccc1NC(=O)c1ccco1	none
COc1ccc(C2=N/C(=C\c3c(F)cccc3Cl)C(=O)O2)cc1Br	none
Cc1cccc(C(=O)Nc2ccc(I)cc2)c1	Pf apPOL inh 77
COc1ccc(-c2ccc3nc(N4CCC(C(=O)N(C)C)CC4)sc3n2)cc1	none
CCOC(=O)N1CCC2(CC1)N=C(c1ccccc1O)CC(c1cc(Cl)ccc1O)N2 (stereo unspecified)	none
CCC(=O)N1CCN(c2nc(C)nc(C)c2Cc2ccc(Cl)cc2Cl)CC1	mHTT-CaM PPI inh 52
O=C(CCN1CCN(C2c3ccccc3-c3ccccc32)CC1)Nc1ccccc1F	none
Cc1ccc2nc(-c3cc4ccccc4oc3=O)[nH]c2c1	none
CCn1cc(Br)c(C(=O)Nc2ccccc2SC)n1	none
Cc1cccc(C2=N/C(=C\c3ccc(Cl)cc3)C(=O)O2)c1	none
COCC(=O)N1CCCn2nc(-c3cccc(C)c3)cc2C1	none
CCOc1ccc(-c2cccc(NC(=O)c3ccc(F)cc3F)c2)nn1	none
O=C(CSc1ccc(-c2ccccn2)nn1)Nc1nc2ccccc2s1	mHTT-CaM PPI inh 89.2
O=C(c1ccc(OCC2CCCN2C(=O)Cc2ccc(Cl)cc2)cc1)N1CCCC1 (stereo unspecified)	none
CCN(CC)c1cc(C)c2cc(NC(=O)/C=C/c3cccs3)ccc2n1	none
COc1ccc(C(=O)c2ccc(N3CCN(C)CC3)c([N+](=O)[O-])c2)cc1	none
COc1ccc(OC)c(S(=O)(=O)n2nnc3cc(Cl)ccc32)c1	mHTT-CaM PPI inh 100.0
CCc1c(C2CCN(C(=O)CC3CCCC3)CC2)noc1N	none
O=c1c([N+](=O)[O-])c(O)c2ccccc2n1-c1ccccc1	none
Cc1ccc(NC(=O)CSc2nc3c(c(=O)n2Cc2ccccc2)SC(C)C3)cc1 (stereo unspecified)	none
O=C(Nc1ccc2c(c1)OCCO2)C1CC(=O)N(CCc2c[nH]c3ccc(Cl)cc23)C1 (stereo unspecified)	mHTT-CaM PPI inh 76
COc1ccc(C(=O)Nc2nnc(C3CC(=O)N(c4ccc(F)cc4)C3)o2)cc1OC (stereo unspecified)	mHTT-CaM PPI inh 54
Cc1ccc(C(=O)N2CCc3c(c(-c4nc(-c5ccc(F)cc5)no4)nn3C)C2)s1	none
COc1ccc(C2CC(c3ccccc3Cl)=NN2C(=O)CN(C)C(C)=O)cc1 (stereo unspecified)	mHTT-CaM PPI inh 95.7
CSc1ccccc1NC(=O)C(=O)NCc1c(F)cccc1F	none
Cc1cccc(Nc2ccc(NCCNC(=O)c3ccccc3C(F)(F)F)nn2)n1	none
O=C(CC(=O)c1ccccc1O)c1ccc(F)cc1	none
O=C(CCCN1C(=O)c2cccnc2C1=O)NC(c1ccccc1)c1ccccc1	none
O=C1CSC(c2cn(-c3ccccc3)nc2-c2ccc(Cl)cc2)N1Cc1cccnc1 (stereo unspecified)	mHTT-CaM PPI inh 58

Screening results from PubChem.
